mHTT-CaM PPI inh: inhibitors of human mutant huntingtin-calmodulin interaction; P42858; AlphaScreen His-mHTT/GST-CaM binding, luminescence; inhibition, % at 15 µM; hit rate 3.6% among 190,000; AID 1671202;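 further: 0% = both proteins with DMSO and 100% = one protein alone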
Pf apPOL inh: Pf-apPOL DNA polymerase inhibition; hit rate 0.25% among 210,000; AID 1794808; inhibition, % at 10 µM; Recombinant Pf-apPOL, molecular beacon fluorescence, 1.5 h
* marks the source's active call; other numbers are inactive results; x = no result given. Many of the other results were omitted from the sample, so hits are more common in it than they were. No stated cut-off is given here; in the data, active means inhibition above about 50%; inactive means the rest.

SMILES | mHTT-CaM PPI inh | Pf apPOL inh
COc1cc(OC)c(OC)cc1C=C1Oc2c(ccc(O)c2CN2CCCC(C)C2)C1=O (stereo not drawn) | 51* | -1
Cc1cccc(-n2nc3c(c2NC(=O)C2CCCC2)CSC3)c1C | 23 | -5
CCC(CO)NCC(O)Cn1c2c(c3cc(C)ccc31)CCCC2 (stereo not drawn) | 54* | -8
O=C(c1ccc(F)cc1)N1CCCCC1CCN1CCCCC1 (stereo not drawn) | 0 | -7
O=C(CCNS(=O)(=O)c1ccc(Br)s1)NC1CCCCCC1 | -4 | -23
CCN1C(=O)/C(=C\c2nc3ccccc3c(=O)n2CC)c2ccccc21 | 100* | -8
O=C(C1CCN(Cc2cccc(OCc3ccccc3)c2)CC1)N1CCOCC1 | 1 | -4
CC(Sc1ccccc1)C(=O)Nc1ccc(Cl)cc1 (stereo not drawn) | -42 | -2
CC(C)N1CC2=C(OC(N)=C(C#N)C2c2cccs2)/C(=C/c2cccs2)C1 (stereo not drawn) | 66* | x
Cc1ccc(OCc2nnc(SCC(=O)NCc3ccccc3)o2)cc1 | -1 | -3
CC(C)C(=O)NC1CCc2[nH]c3ccc(Br)cc3c2C1 (stereo not drawn) | 53* | -9
CSc1cccc(C(=O)N(CCn2cccn2)c2nc3c(Cl)cccc3s2)c1 | 100* | -5
CNC(=O)c1csc(NC(=O)c2cc(Cl)ccc2Cl)n1 | -6 | 0
O=c1cc(O)n(-c2ccccc2)[nH]1 | 20 | 53*
O=C(Cn1c(Cc2ccccc2Cl)nc2ccccc21)NC1CC1 | -3 | -3
CCCCC[C@H](C)N1C[C@H](COCc2ccccc2)Oc2cc(N3CCC[C@H]3C(N)=O)ccc2S1(=O)=O | 42 | -18
N#Cc1cc2c(N)c(C(=O)c3ccc(Cl)cc3)sc2nc1N | 11 | -11
CN(C)c1ccc(C2C(C#N)=C(N)N(c3ccc(Cl)cc3)C3=C2C(=O)CCC3)cc1 (stereo not drawn) | 99* | -4
Cn1c2c(c(=O)[nH]c1=O)C(c1ccc(O)cc1)C1=C(N2)c2ccccc2C1=O (stereo not drawn) | 19 | 9
N#CC1=C(N)Oc2n[nH]c(-c3ccc4c(c3)OCO4)c2C1c1ccccc1C(F)(F)F (stereo not drawn) | 37 | -5
O=S(=O)(c1ccc(-c2cnco2)cc1)N(Cc1ccccn1)Cc1ccccn1 | x | -10
CC1c2cccn2CCN1C(=O)Nc1ccc(F)c(Cl)c1 (stereo not drawn) | 5 | -2
CC(=O)C1=C(C)NC(SCC(=O)c2cccc([N+](=O)[O-])c2)=C(C#N)C1c1ccc(Cl)cc1 (stereo not drawn) | 56* | 4
Cc1cc(Cl)ccc1OCc1nc(-c2cccc(-c3ccn[nH]3)c2)no1 | 23 | -1
COc1cccc2cc(C(=O)O)c(=O)oc12 | -2 | 4
SMILES | mHTT-CaM PPI inh | Pf apPOL inh
Cc1ccc(C)n1-c1ccc(Cl)cc1O | 93* | -8
CC1(C)NC(=O)N(CC(O)CN(c2ccccc2)c2ccccc2)C1=O (stereo not drawn) | 0 | 6
Cc1nc(Cl)c(C(=O)NC(C)C)c(C)c1Cl | -2 | -2
CC(=O)Nc1ccc(Nc2nc(C)nc(Nc3ccc(NC(C)=O)cc3)c2[N+](=O)[O-])cc1 | -2 | -6
COc1cccc(C(=O)Nc2c3c(nn2-c2ccc(F)cc2)CS(=O)C3)c1 (stereo not drawn) | 4 | -3
CCOc1ccc(NC(=O)C2CCN(c3cc(=O)n(C)c(=O)n3CC)CC2)cc1 | 61* | -2
Cc1ccc(/C=C2\C(=O)Nc3ccc(Br)cc32)o1 | 75* | 0
Cc1cc(Cl)ccc1OCC(=O)Nc1sc(C)c(C)c1C(N)=O | 1 | 0
O=C(CCSCc1ccccc1F)NCCC1=CCCCC1 | -10 | 39
COc1ccc(CCN2Cc3c(sc4c3CCCC4)N(C(C)=O)C2)cc1OC | 29 | -4
O=Cc1ccc(-c2ccc(S(=O)(=O)O)cc2)o1 | 76* | -8
Cc1ccc2c(c1)/C(=C/c1nc3ccccc3c(=O)n1C)C(=O)N2 | 26 | -2
Cc1cc(C)c(-c2csc(NC(=O)c3ccccc3S(C)(=O)=O)n2)c(C)c1 | 5 | 0
CCC(=O)NC(c1ccco1)c1cc(Cl)c2cccnc2c1O (stereo not drawn) | 100* | 6
CCN(CC)S(=O)(=O)N1CCCC(C(=O)NC2CCCCCCC2)C1 (stereo not drawn) | -5 | -11
N=C1S/C(=C\c2ccc(-c3ccc(Cl)cc3C(=O)O)o2)C(=O)N1c1nccs1 | 75* | -2
COc1ccc(-n2nc3c(c2NC(=O)c2ccco2)CS(=O)(=O)C3)cc1 | 4 | 1
CCCc1cc(C2CCCN2Cc2cc(Br)ccc2O)no1 (stereo not drawn) | -14 | 4
O=C1c2cc(NC(=O)C3(c4cccs4)CCCC3)ccc2OCCC2CCCCN12 (stereo not drawn) | 25 | -1
CCOC(=O)N1CCc2c(sc(NC(=O)c3snnc3C)c2C#N)C1 | 21 | -6
COc1cc(/C=C2/C(=O)N(c3ccc(Cl)c(Cl)c3)N=C2C)cc(OC)c1O | 67* | 2
O=S(=O)(NCCc1ccccc1)c1ccc2[nH]c3c(c2c1)CCCC3 | 95* | -1
COc1ccc(C)cc1NC(=O)N1CCc2c(nc3cc(-c4ccccc4)[nH]n3c2=O)C1 | 36 | -1
Cc1ccc(CNC(=O)Cn2cnc3c(oc4ccccc43)c2=O)cc1 | 21 | -4
Cc1ccc2[nH]cc(CCN3CC(C(=O)Nc4cccc(F)c4)CC3=O)c2c1 (stereo not drawn) | 22 | 0
SMILES | mHTT-CaM PPI inh | Pf apPOL inh
CCNC(=O)CN1CCN(Cc2ccc3c(c2)OCO3)CC1 | 3 | -3
CN(C)c1ccc(CNS(=O)(=O)c2ccc3[nH]c4c(c3c2)CCCCC4)cc1 | 55* | 0
O=C(CN1CCN(C(=O)c2ccco2)CC1)Nc1c2c(nc3c1CCC3)CCCC2 | 2 | -3
N#Cc1ccc(NC(=O)c2sc3ccccc3c2Cl)cc1 | x | -8
CC(=O)c1ccc(NC(=O)CN2CCN(Cc3nc(C(C)(C)C)cs3)CC2)cc1 | 8 | -2
O=C(c1cn(CC2CCCO2)cc2c(=O)[nH]nc1-2)N1CCc2ccccc2C1 (stereo not drawn) | -10 | -12
COc1ccc(CCCC(=O)Nc2ccc(I)cc2C)cc1 | -4 | 93*
Cc1ccc(-c2nc(C(=O)NCc3ccc(F)cc3)cs2)n1C | 85* | -5
CCc1ccc(CNC(=O)C(=O)Nc2ccccc2F)cc1 | -4 | 70*
CCOCCCNC(=O)N1CCC2(CC1)c1cccn1-c1ccc(C)cc1N2CC | 93* | 4
O=c1ccc(-c2ccc(F)cc2)nn1CCc1nc(-c2ccccc2Cl)no1 | -6 | -5
CCN1c2cc(C)ccc2-n2cccc2C12CCN(C(=O)Nc1cccc(OC)c1)CC2 | 56* | 4
Cc1ccc(Sc2c(C)nn(S(=O)(=O)c3ccccc3[N+](=O)[O-])c2C)cc1 | 50* | 1
COC(=O)Nc1ccc(S(=O)(=O)NC(C)=O)cc1 | 3 | 0
CC1CC(C)CN(S(=O)(=O)c2cc(C(=O)Nc3ccccc3Cl)ccc2F)C1 (stereo not drawn) | -6 | -7
CCC(=O)Nc1c(-c2ccc(F)c(F)c2)n[nH]c1CC | 7 | -2
O=C1OC(c2ccc(Cl)cc2)=N/C1=C\c1ccco1 | -4 | -5
O=c1cc(-c2ccccc2)c2ccc(OCc3ccc([N+](=O)[O-])cc3)cc2o1 | -1 | 5

Screening data deposited in PubChem BioAssay by University of Kansas High Throughput Screening Laboratory.
